Screening data: PubChem, National Center for Advancing Translational Sciences (NCATS)
G9a inh: qHTS Assay for Inhibitors of Histone Lysine Methyltransferase G9a; Histone-lysine N-methyltransferase EHMT2 (Homo sapiens), Q96KQ7; G9a H3K9 monomethylation, AlphaScreen, 2 h; Potency, µM (top dose mostly 102 µM), inactives show at the highest dose activity, negative = inhibition, hits mostly inhibitors; 8.8% of 350,000 active; AID 504332, 2011; also: % is scaled to controls: 0 for no effect and ±100 for the full control effect; nearly all actives have a fitted effect of over 75% in size
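Compounds were preincubated with 20 nM G9a for 15 min, after which biotinylated H3K9 peptide (500 nM) and SAM (20 uM) started a 2 h room-temperature reaction. Monomethylated product was quantified by antibody-based AlphaScreen chemiluminescence.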
GLS inh: qHTS for Inhibitors of Glutaminase (GLS). Glutaminase kidney isoform, mitochondrial (Homo sapiens), O94925. GLS enzymatic activity, qHTS titration. Potency, µM (series often up to 45.5 µM), inactives show top-dose activity change, negative = inhibition, actives largely listed as inhibitors. 0.21% of 410,000 active. AID 624170, 2012; also: % is scaled to controls: 0 for no effect and ±100 for the full control effect
Target sequence (O94925 whole entry, looked up, canonical isoform): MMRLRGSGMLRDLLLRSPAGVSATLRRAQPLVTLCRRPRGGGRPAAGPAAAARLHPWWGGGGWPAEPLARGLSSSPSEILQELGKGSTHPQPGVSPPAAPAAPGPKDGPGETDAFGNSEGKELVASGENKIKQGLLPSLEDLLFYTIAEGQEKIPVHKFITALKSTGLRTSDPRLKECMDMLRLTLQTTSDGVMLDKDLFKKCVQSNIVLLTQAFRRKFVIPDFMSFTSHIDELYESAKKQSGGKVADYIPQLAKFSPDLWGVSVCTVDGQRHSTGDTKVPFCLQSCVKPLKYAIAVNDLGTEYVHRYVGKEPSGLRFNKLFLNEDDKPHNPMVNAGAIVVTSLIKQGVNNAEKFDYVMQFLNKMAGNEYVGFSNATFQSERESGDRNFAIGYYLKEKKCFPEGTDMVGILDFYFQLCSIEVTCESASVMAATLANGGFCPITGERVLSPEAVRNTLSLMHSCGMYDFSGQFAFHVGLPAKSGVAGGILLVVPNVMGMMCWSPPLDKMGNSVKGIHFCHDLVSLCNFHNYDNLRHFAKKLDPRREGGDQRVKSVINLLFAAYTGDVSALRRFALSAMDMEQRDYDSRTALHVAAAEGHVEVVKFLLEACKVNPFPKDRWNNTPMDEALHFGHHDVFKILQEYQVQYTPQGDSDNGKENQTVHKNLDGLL
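Two-point fluorescence kinetic (t0, 30 min RT) for hKGA; glutamate detected via glutamate oxidase–HRP–Amplex Red. Substrate: 1 mM L-glutamine solution; buffer 45 mM KH2PO4, pH 8.2.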
HP1b binding inh: HTS for Inhibitors of HP1-beta Chromodomain Interactions with Methylated Histone Tails; AlphaScreen HP1-beta / biotin-H3K9me3 peptide binding; Potency, µM (series often up to 114 µM), for inactives: at the top dose activity change, negative = inhibition, hits mostly inhibitors; 0.56% of 390,000 active; also: nearly all actives have a fitted effect of over 70% in size
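HP1-beta protein (50 nM final) preincubated 30 min at room temperature with biotinylated H3(1-18)K9me3 peptide (50 nM) in PBS pH 7.4, 0.01% Tween-20, then compound added for 30 min. AlphaScreen streptavidin donor/nickel chelate acceptor beads (10 ug/mL final), 30 min dark, luminescence read.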
JMJD2A Tudor: qHTS Assay for Inhibitors of JMJD2A-Tudor Domain. Lysine-specific demethylase 4A (Homo sapiens), O75164. AlphaScreen JMJD2A-Tudor / H3K4me3 peptide binding. Potency, µM (highest dose often 114 µM), for inactives: at the highest dose activity change, negative = inhibition, hits mostly inhibitors. 4.4% of 390,000 active; also: % is scaled to controls: 0 for no effect and ±100 for the full control effect; nearly all actives have a fitted effect of over 50% in size
BAZ2B block: qHTS Assay for Inhibitors of BAZ2B; AlphaScreen BAZ2B-H3K14Ac peptide displacement; Potency, µM (titrated, usually from 114 µM), without a hit: at the highest dose activity change, negative = inhibition, actives largely listed as inhibitors; 4.4% of 360,000 active; also: % is scaled to controls: 0 for no effect and ±100 for the full control effect; nearly all actives have a fitted effect of over 60% in size
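AlphaScreen luminescence quantifies BAZ2B engagement of H3K14Ac peptide; the protein and biotinylated peptide are both at 50 nM final, buffer PBS pH 7.4 with 0.01% Tween-20, all steps at room temperature.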
Active calls of the source: *; ? = inconclusive; . = no result given; [ ] = dose if it differs, or a comment. Only some compounds are listed: those with a hit (about 10% of all), similar ones and a draw of the others. Calls follow the shape of the dose curve; as a rule, active = well fitted curve in the direction sought with a large enough effect; inconclusive = small, poorly fitted or top-dose-only effect, or another doubt; inactive = no such curve, though single readings can be large; an effect the other way counts as inactive or inconclusive. Potency is read from the fitted curve at half-maximal effect.

SMILES	G9a inh	GLS inh	HP1b binding inh	JMJD2A Tudor	BAZ2B block
O=C(CSc1ccccc1)NC1CCCCCCC1	59%	7%	40%	14%	-1%
COc1ccc(-c2[nH]c(-c3ccc(C)cc3)nc2SCC(=O)NCc2ccco2)cc1OC	50µM*	0%	46%	-19%	6%
CCOC(=O)C(O)(NC(=O)c1cccnc1)C(F)(F)F (centres undefined)	?	1%	52%	8%	-31%
COc1cc2c(cc1OC)C1(Nc3c-2c(C)nn3-c2ccccc2)C(=O)Nc2ccccc21 (centres undefined)	71µM*	11%	-26%	?	-12%
O=Cc1c(NCCN2CCCC2)c2ccccc2[nH]c1=O	10µM*	-10%	31%	?	6%
Cc1ccc(CNc2ccc3c(c2)nc(C)n3C)cc1	25µM*	-13%	-5%	-34%	?
COc1ccc(NC(=O)CCn2c(=S)[nH]c3ccccc3c2=O)cc1Cl	.	-3%	.	.	.
CCCN1CCCc2cc(CN(CCCN3CCOCC3)C(=O)Nc3ccc(Cl)c(Cl)c3)ccc21	11µM*	-22%	?	13µM*	11µM*
COc1ccccc1OCC(=O)NCc1ccco1	56µM*	1%	28%	1%	-14%
O=C(NCC(=O)N(CCc1ccccc1)C(C(=O)NC1CCCCC1)c1ccncc1)c1ccco1 (centres undefined)	40µM*	1%	38%	-9%	6%
Cc1ccc(C(=O)CSc2nnc(N)s2)c(C)c1	-32%	-4%	22%	-17%	-4%
Cn1c(=O)c2c(nc(C3CC4C5CCC(C5)C4C3)n2C)n(C)c1=O (centres undefined)	.	0%	-2%	-24%	.
CC(=O)N1CCN(C(=O)c2c(-c3ccccc3)noc2C)CC1	?	-11%	42%	5%	4%
CN(c1ccc(C(=O)Nc2cccc([N+](=O)[O-])c2)cc1)S(C)(=O)=O	-39%	-16%	12%	-18%	.
COc1cccc(C(=O)NC(=S)Nc2ccc(N(C)C)cc2)c1	10µM*	42%	?	25µM*	10µM*
COc1ccccc1CNC(=O)CN1C(=O)CCCc2ccccc21	-1%[59 µM]	-2%	33%	-8%	1%
CCOC(=O)Cn1c(=O)n(Cc2ccco2)c(=O)c2ccc(C(=O)NC3CCCC3)cc21	-10%	0%	26%	-25%	10%
COc1ccc(Br)cc1CN1CCC(N2CCCC2)CC1	25µM*	-2%	?	?	32µM*
CCn1c(=NC(=O)c2ccc(S(=O)(=O)N(C)C)cc2)sc2cccc(OC)c21	54%	-35%	58%	17%	17%
N#CCCN(C(=O)COC(=O)C12CC3CC(CC(O)(C3)C1)C2)c1ccc(F)cc1	1.4µM*	-3%	19%	-5%	13%
COc1ccc2c(c1OC)C(=O)N(c1ccc(O)cc1)C2=O	2%	171%	7%	-8%	-11%
CC1(C)SC(=S)N(NC(=O)Nc2ccccc2)C1N(O)C(=O)Nc1cccc2ccccc12 (centres undefined)	11µM*	31%	26%	?	?
COc1ccc(NC(=O)CN2CCCCC2)cc1S(=O)(=O)N1CCCCC1	.	-7%	?	2.5µM*	.
CCOc1ccc(N2C(=O)CC(SCc3nc4ccccc4[nH]3)C2=O)cc1 (centres undefined)	.	0%	30%	-4%	-3%
Cc1ccc(-c2cc(-c3ccc(F)cc3)nc(N)c2C#N)o1	2.5µM*	5%	45%	-4%	-3%
SMILES	G9a inh	GLS inh	HP1b binding inh	JMJD2A Tudor	BAZ2B block
CO[C@@]1(NC(=O)C2SC(=C(C(N)=O)C(=O)O)S2)C(=O)N2C(C(=O)O)=C(CSc3nnnn3C)CS[C@@H]21 (some centres undefined)	16µM*	16%	-2%	25µM*	50µM*
CC1(C)CC(=O)C=C(C(=O)N2CCCC(C(=O)c3cccc(C(F)(F)F)c3)C2)O1 (centres undefined)	43%[0.501 µM]	6%	31%	-4%	12%
CCN(CC)C(=O)c1sc(NC(=O)c2ccoc2C)c(C(=O)OC)c1C	13µM*	-13%	?	-29%	0%
CN(C)c1ccc(-c2nc3ccccn3c2Nc2ccc3c(c2)OCCO3)cc1	2.2µM*	13%	?	13µM*	-32%
COc1cc(/C=C2\SC(=S)N(NC(=O)c3ccc(O)c(OC)c3)C2=O)ccc1O	35µM*	28%	50µM*	56µM*	35µM*
CC1CCCN(S(=O)(=O)c2ccc(NC(=O)c3cccc(-n4cnnn4)c3)cc2)C1 (centres undefined)	-16%[12.7 µM]	-11%	11%	?	-10%
Cc1ccc(S(=O)(=O)CS(=O)(=O)c2ccc(C)cc2)cc1	.	0%	52%	-3%	.
O=C(NC1CCN(C(=S)NCc2ccco2)CC1)C1CCCCC1	?	?	4%	-1%	10%
C=CCn1c(COc2ccccc2)nnc1SCC(=O)Nc1ccc2c(c1)OCCO2	0%	2%	9%	-13%	-27%
O=C(NCc1ccco1)c1nc2nc(-c3cccs3)cc(C(F)(F)F)n2n1	45µM*	-5%	8%	-18%[57.1 µM]	?
FC(F)Oc1ccc(NC(=S)NNc2ccnc3cc(Cl)ccc23)cc1	40µM*	-2%	?	?	?
CCOc1ccc(NC(=O)N(CCCN2CCOCC2)Cc2cccnc2)cc1	0%[59 µM]	-2%	61%	-10%	-1%
Cc1ccc(N2CC(C(=O)OCC(=O)Nc3cc(C)on3)CC2=O)c(C)c1 (centres undefined)	17%	-4%	26%	-4%	-16%
Cc1ccccc1CN1CCN(CC2CC3C=CC2C3)CC1 (centres undefined)	3.2µM*	9%	?	5.6µM*	22µM*
Cc1c(-n2c(-c3ccccc3Cl)n[nH]c2=S)c(=O)n(-c2ccccc2)n1C	45µM*	-3%	50%	?	?
CCOC(=O)c1c(C)[nH]c(C2=NNC(=NC3CC3)SC2)c1C	18µM*	13%	?	?	-32%
FC(F)(F)c1ccccc1NC(=S)Nn1cnnc1	7.1µM*	-18%	?	-29%	-17%
CN1CCN(NC(=O)c2cccs2)CC1	-33%	2%	30%	-8%	-14%
Cc1cccc(C)c1NC(=O)CN(C)C(=O)CN1C(=O)NC(C)(C)C1=O	-12%[12.7 µM]	-3%	22%	-14%	-3%
O=C(CN(c1ccc(F)cc1)S(=O)(=O)c1ccc2c(c1)OCCO2)Nc1cccnc1	-29%[12.7 µM]	0%	27%	-11%	1%
CC(=O)c1ccc(NC(=O)CSc2nnc(-c3ccco3)c(-c3ccco3)n2)cc1	.	-19%	32µM*	22µM*	45µM*
CSCCC(NC(=O)COc1ccccc1)C(=O)N(C)Cc1ccc(F)cc1 (centres undefined)	23%[12.7 µM]	2%	10%	-23%	-3%
